# MOR-DOR ag: agonists of OPRM1-OPRD1 heterodimerization, primary screen, cell-based, luminescence | Mu-type opioid receptor (Homo sapiens) + Delta-type opioid receptor (Homo sapiens), … | activation, % at 9.3 µM | AID 504326, 2011 | hit rate 0.3% among 340,000 | cells; in the data active means activation above about 18%;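 further: 0% = vehicle-treated cells and 100% = reference agonist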
# HTR5A ag ctr: HTR5A agonists in luminescence cell assay, primary screen, counter-screen for OPRM1-OPRD1 heterodimer agonist project, full-deck HTS; activation, % at 9.3 µM; hit rate 0.61% among 340,000; cell-based; 5-hydroxytryptamine receptor 5A (Homo sapiens), P47898; in the data active means activation mostly above about 9.5%, no sharp cut-off; inactive means mostly below about 7.6%;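 further: 0% = cells with vehicle only and 100% = reference agonist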
# Target sequence (P47898 whole entry, looked up): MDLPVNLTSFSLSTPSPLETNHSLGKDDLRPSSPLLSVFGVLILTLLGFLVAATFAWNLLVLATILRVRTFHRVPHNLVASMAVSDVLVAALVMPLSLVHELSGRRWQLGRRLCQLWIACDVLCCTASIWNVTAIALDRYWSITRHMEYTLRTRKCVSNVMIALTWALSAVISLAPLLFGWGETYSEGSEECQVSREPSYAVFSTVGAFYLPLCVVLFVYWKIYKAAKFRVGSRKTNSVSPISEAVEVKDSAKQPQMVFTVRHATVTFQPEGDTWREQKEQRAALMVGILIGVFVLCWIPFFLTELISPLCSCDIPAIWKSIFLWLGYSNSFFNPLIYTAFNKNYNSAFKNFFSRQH
# PolyA inh: polyadenylation inhibitors in yeast reporter cells, primary screen, luminescence, S. cerevisiae; S. cerevisiae SKY197-pL101 polyadenylation reporter, beta-gal luminescence; efflux-impaired pdr1/pdr3 knockout yeast; score 100 = 6 SD above DMSO; activity score, % at 12 µM; hit rate 0.02% among 300,000; AID 1875, 2009;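 active means lowest replicate activity score at least 50, where 100 means six control SD above control mean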;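 further: yeast exposed to compound for 9 h at 30 °C; higher score means more reporter readthrough which indicates perturbed polyadenylation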
# HTR5A inv ag: HTR5A inverse agonists in luminescence cell assay, primary screen, counter-screen for OPRM1-OPRD1 heterodimer inverse agonist project, full-deck HTS | 5-hydroxytryptamine receptor 5A (Homo sapiens), P47898 | hit rate 0.083% among 340,000 | inhibition, % at 9.3 µM | HTR5A cell line, inverse agonism; in the data active means inhibition mostly above about 23%, no sharp cut-off; inactive means mostly below about 18%;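 further: 0% = cells with DMSO and 100% = no-cell wells with DMSO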
# OPRM1-OPRD1 inv: inverse agonists of MOR-DOR heterodimerization, primary screen, cell-based, luminescence | cell-based MOR-DOR heterodimer luminescence, inverse agonism | inhibition, % at 9.3 µM | hit rate 0.21% among 340,000 | Mu-type opioid receptor (Homo sapiens) + Delta-type opioid receptor (Homo sapiens), …; in the data active means inhibition above about 22%, passing the limit was not always enough;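 further: 0% = cells with DMSO and 100% = wells without cells with DMSO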
# NALP1 inh: NALP1 inflammasome inhibitors in reconstituted yeast, colorimetric, S. cerevisiae, triplicate retest; S. cerevisiae NALP1/ASC/caspase-1 growth, X-gal OD620, 72 h; inhibition, % at 10 µM; hit rate 0.61% among 280,000; AID 2071, 2009; in the data active means inhibition mostly above about 24%, no sharp cut-off; inactive means mostly below about 32%
# Numbers without * were called inactive; . = no result shown; + = active, no number. The list is not random: actives were taken first. Their share in the collection is about 1.6%.
SMILES,MOR-DOR ag,HTR5A ag ctr,PolyA inh,HTR5A inv ag,OPRM1-OPRD1 inv,NALP1 inh
CC(=O)/C(N=Nc1ccc(OC(F)(F)F)cc1)=C(\C)O,0,0,0,-9,0,.
CC1CC(C)CN(C(=O)C2CCN(C(=O)Nc3ccccc3)CC2)C1 (stereo unspecified),-2,-2,19,5,10,.
COc1cc(C(=O)N2CCN(c3ccccc3)CC2)c2ccccc2n1,-2,-2,.,9,12,.
COc1ccc(OCCCN(C)Cc2ccccc2)cc1,-2,0,-3,0,9,38*
O=C(CSc1nc(-c2ccccc2)cs1)NCCCN1CCCC1=O,0,5,.,-14,1,.
COc1ccc(CCC(C)N(C)Cc2ccccc2)cc1 (stereo unspecified),-2,-1,12,5,11,30*
O=c1c([N+](=O)[O-])c(N2CCCCC2)c2ccccc2n1-c1ccccc1,-3,-2,14,4,15,36*
Cc1ccc(C)c(N2CCN(C(=O)CCCOc3cc(=O)n(C)c4ccccc34)CC2)c1,-1,3,4,24,4,10
CN(C)CCCN(C(=O)/C=C/c1cccs1)c1nc2c(F)cccc2s1,3,-2,29,-4,-16,7
O=C(O/N=C1/CCSc2ccccc21)c1ccc(F)cc1,6,10*,.,-50,-35,2
CC1CCCC(C)N1C(=O)Cn1cnc2cc([N+](=O)[O-])ccc2c1=O (stereo unspecified),4,-2,8,2,-18,-16
c1ccc2nc(-c3nccs3)ccc2c1,-1,0,-22,-1,6,-5
CC1CCN(CCCn2c(=S)[nH]c3c(sc4ccc([N+](=O)[O-])cc43)c2=O)CC1,2,9.7*,-9,-27,-8,22
COc1ccc2[nH]c(=O)c(CN(C(=O)c3ccco3)C3CCCCC3)cc2c1,-3,-7,-7,16,13,26*
CCCC(C(=O)c1ccccc1)n1cncn1 (stereo unspecified),-2,11*,1,-27,12,10
O=C(COC(=O)c1cc(=O)[nH]c2ccccc12)Nc1nc(-c2ccc(F)cc2)cs1,0,5,.,-24,-2,.
Cc1ccc2nsnc2c1S(=O)(=O)N1CCOCC1,-1,-1,-9,9,8,34*
O=C(Nc1nccs1)c1ccc(-c2ccc([N+](=O)[O-])cc2)o1,-3,-1,-1,2,15,32*
CN(C)/C=C1/N=C(c2ccccc2)OC1=O,-1,2,-3,-6,3,-2
CCN(CC)CC(C(=O)N(CC)CC)P(=O)(c1ccccc1)c1ccccc1 (stereo unspecified),4,-6,32,17,-22,42*
CN(C)S(=O)(=O)c1ccc(NC(=O)CSc2nnc(-c3ccco3)n2N)cc1,-4,4,.,-14,18,.
Cc1snc(SCc2ccc(Cl)cc2)c1C#N,0,4,1,-15,-1,28
CN(C)CCCN(C(=O)COc1ccccc1)c1nc2ccc(F)cc2s1,1,-2,15,6,-7,-13
CCOC(=O)c1c(-c2ccc(C)o2)csc1NC(=O)COC(=O)c1cccs1,-1,11*,-4,10,6,-73
COc1ccccc1N1CCN(C(=O)CCN2C(=O)c3cccc4cccc(c34)C2=O)CC1,-3,1,-17,-2,14,45*
SMILES,MOR-DOR ag,HTR5A ag ctr,PolyA inh,HTR5A inv ag,OPRM1-OPRD1 inv,NALP1 inh
Cc1ccc2c(c1)C(=O)C(=O)N2CCCOc1ccccc1,-6,3,-1,-21,31,10
COc1ccc(OC)c(S(=O)(=O)Nc2ccc(O)c3ccccc23)c1,4,3,16,-10,-22,104*
CCc1ccc(Cn2nnc(C(=O)Nc3ccc(OC)cc3OC)c2N)cc1,0,-7,-29,19,1,45*
CCC(NC(=O)Nc1nnc(C(F)(F)F)s1)(C(F)(F)F)C(F)(F)F,2,12*,0,-37,-14,13
Clc1ccc(CN2CCc3c([nH]c4ccccc34)C2)cc1Cl,10,14*,-6,-52,-50,27
Cc1ccc(-n2cc(CNCCCn3ccnc3C)c(-c3ccc(F)cc3)n2)cc1,3,0,-4,-1,-17,13
Cc1sc(N)nc1-c1ccc(Oc2ccccc2)cc1,-2,6,-50,-20,10,95*
O=C(COC(=O)c1ncc(Cl)c(Cl)c1Cl)NCCc1ccccc1,3,2,1,-5,-18,.
COc1cccc2cc(C(=O)N3CCc4ccccc43)c(=O)oc12,-4,-2,-9,14,19,8
O=C(Nc1cccc(S(=O)(=O)NC2=NCCC2)c1)c1ccc(=O)[nH]c1,-2,-4,.,12,8,.
Cc1c(C(=O)NCCC2=CCCCC2)sc2ncnc(N3CCCCC3C)c12 (stereo unspecified),-1,11*,-9,-44,4,-2
Fc1ccc(C2CC(c3ccccc3)Nc3ncnn32)cc1 (stereo unspecified),-4,-2,-11,5,18,35*
CC(=O)N1CCc2cc(S(=O)(=O)NC(Cc3ccccc3)C(=O)Nc3cc(C)ccn3)ccc21 (stereo unspecified),-3,-4,-6,1,12,38*
CC(=O)N1CCCC(N2CCN(c3cccc(C(F)(F)F)c3)CC2)C1 (stereo unspecified),-2,2,-7,-8,8,28
Cc1cc(C(=O)NN=C2CCCCCC2)c(C)o1,-1,4,1,-19,6,.
CCn1c(Cc2ccccc2)nnc1SCC(=O)Nc1ccccc1F,-2,-1,-13,2,13,33*
Cc1ccccc1N=C(NOCc1ccc(Cl)cc1Cl)c1nonc1N,4,3,-21,-25,-22,40*
COCCN(C(=O)COC(=O)c1ccc(C)o1)c1c(N)n(Cc2ccccc2)c(=O)[nH]c1=O,-2,-3,-19,6,11,.
CC(C)(C)CC(=O)N1CCC(c2nc3c(nnn3Cc3c(F)cccc3Cl)c(=O)[nH]2)CC1,-1,11*,0,27,8,5
CC(OC(=O)c1ccccn1)C(=O)Nc1ccc(C(F)(F)F)cc1 (stereo unspecified),-2,2,.,-6,9,.
